A selection: hits, their analogues and other compounds. The true share with any hit is near 5.9%.
LANA-H2B inh – blocks KSHV LANA binding to histone H2A/H2B; Q9QR71; cell-free LANA-H2A/H2B peptide, fluorescence polarization; inhibition, % (concentration not given with the values); 0.6% of 320,000 active; AID 2629; in the data active = inhibition mostly above about 10%, no sharp cut-off; inactive = mostly below about 6.7%
Target sequence (Q9QR71 whole entry, looked up): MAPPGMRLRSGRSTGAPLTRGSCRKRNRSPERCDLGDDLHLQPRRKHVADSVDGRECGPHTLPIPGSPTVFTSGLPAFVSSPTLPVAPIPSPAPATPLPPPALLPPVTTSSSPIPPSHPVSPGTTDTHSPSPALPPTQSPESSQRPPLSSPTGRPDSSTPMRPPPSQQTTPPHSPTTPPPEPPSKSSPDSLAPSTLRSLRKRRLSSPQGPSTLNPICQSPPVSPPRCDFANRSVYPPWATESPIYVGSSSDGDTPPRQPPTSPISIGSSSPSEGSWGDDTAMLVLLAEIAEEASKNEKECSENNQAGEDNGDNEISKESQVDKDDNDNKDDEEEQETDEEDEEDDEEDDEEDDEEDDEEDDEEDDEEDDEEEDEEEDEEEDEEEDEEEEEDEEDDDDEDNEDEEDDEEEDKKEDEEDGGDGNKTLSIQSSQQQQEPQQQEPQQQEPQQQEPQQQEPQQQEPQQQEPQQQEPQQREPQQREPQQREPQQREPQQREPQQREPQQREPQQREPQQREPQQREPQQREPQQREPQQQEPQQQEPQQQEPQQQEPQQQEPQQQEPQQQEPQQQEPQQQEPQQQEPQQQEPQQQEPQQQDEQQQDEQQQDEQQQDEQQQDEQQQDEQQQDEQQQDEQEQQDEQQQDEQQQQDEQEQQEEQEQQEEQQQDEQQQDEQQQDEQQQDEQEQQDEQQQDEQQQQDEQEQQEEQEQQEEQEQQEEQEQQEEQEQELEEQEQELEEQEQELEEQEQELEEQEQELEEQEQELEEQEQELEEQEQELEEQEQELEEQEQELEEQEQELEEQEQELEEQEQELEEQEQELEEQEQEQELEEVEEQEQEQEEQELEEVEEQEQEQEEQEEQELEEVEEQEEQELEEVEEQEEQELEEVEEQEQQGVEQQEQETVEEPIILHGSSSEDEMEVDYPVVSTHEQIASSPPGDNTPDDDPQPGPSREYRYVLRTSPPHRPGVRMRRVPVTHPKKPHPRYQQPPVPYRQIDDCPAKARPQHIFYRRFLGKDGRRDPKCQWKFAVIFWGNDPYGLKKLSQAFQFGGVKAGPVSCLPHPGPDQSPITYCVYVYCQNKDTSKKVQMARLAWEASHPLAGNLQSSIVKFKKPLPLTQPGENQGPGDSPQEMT
ALR inh – blocks human ALR sulfhydryl oxidase activity; 3.8% of 290,000 active; purified ALR, DTT oxidation, H2O2 HRP-luminol luminescence; inhibition, % (no concentration beside the values); AID 485317;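 active = mean replicate inhibition above about 79%, with every replicate also reaching it, limit read from the data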
rCAG RNA binder – r(CAG) repeat RNA binding; TO-PRO-1 dye displacement fluorescence; inhibition, % at 3 µM; 1.3% of 370,000 active; AID 651821;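 active = inhibition above the plate cutoff, the mean of all test compounds on that plate plus 3 SD, cut at about 35% in these data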;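 note: 0% = DMSO alone and 100% = 100 µM mitoxantrone as full dye displacement; higher means more dye released from RNA so lower well fluorescence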
Rtt109 Vps75 – blocks Candida albicans Rtt109/Vps75 acetyltransferase activity | 0.16% of 330,000 active | inhibition, % at 34.9 µM | purified Rtt109/Vps75, ThioGlo CoA-SH fluorescence, 4 h;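 active = inhibition of at least 50% in every replicate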
PRMT1 inh – inhibitors of human PRMT1; recombinant PRMT1, activity-based probe fluorescence polarization; inhibition, % at 2.79 µM; 1.3% of 370,000 active; AID 652257;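 active = inhibition above about 21% made by adding two undisclosed values, limit read from the data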
ABHD5-PLIN5 inh – inhibitors of human ABHD5-perilipin-5 interaction; Q00G26+Q8WTS1; Split G. princeps luciferase complementation, luminescence, 4 h; inhibition, % at 4 µM; 0.78% of 360,000 active; AID 602281;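 active = inhibition above the mean inhibition across every tested compound plus 3 SD, cut at about 22% in these data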;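 note: 0% = DMSO only wells and the 100% control is not disclosed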
Numbers without * were called inactive; nt = not tested or not shown.

SMILES	LANA-H2B inh	ALR inh	rCAG RNA binder	Rtt109 Vps75	PRMT1 inh	ABHD5-PLIN5 inh
CC(C)(C)c1ccc(C(=O)N2CCC2(C)C(=O)NCc2cccc3ccccc23)cc1 (stereo not given)	nt	nt	1.5	nt	2.8	-21.6
Oc1ccc(C2=NNC(=NCc3ccc4c(c3)OCO4)SC2)c(O)c1	5.8	95.4*	7.7	1.1	1.7	-5.1
COc1ccc2nc(Nc3ccccc3)sc2c1	0.5	94.1*	3.3	2.7	-5.1	-1.1
Cc1ccc(CNC(=O)c2cccc3c2C(=O)c2ccc(N4CCOCC4)cc2S3(=O)=O)cc1	2.0	-8.5	-5.3	-17.1	0.8	5.1
CC(=O)Oc1ccc2c(c1)O/C(=C\c1ccncc1)C2=O	2.9	-0.8	nt	0.1	nt	11.0
O=C(CSc1nccn1Cc1ccco1)Nc1ccc(F)cc1	-1.2	99.1*	-2.6	3.6	3.3	3.4
Cc1cc(C)cc(Cn2cc(CN3CC(N4CCN(Cc5ccccc5F)CC4)CS3(=O)=O)nn2)c1 (stereo not given)	nt	nt	0.5	nt	-1.6	0.3
COc1cccc(NC(=O)CSCc2cc(=O)n3nc(C4CC4)sc3n2)c1	-2.2	98.8*	1.7	5.8	1.6	-7.9
O=C1Nc2ccccc2-n2nnnc2C1N1CCc2ccccc2C1 (stereo not given)	nt	nt	2.7	nt	-1.8	3.0
Cc1cc2nc(-c3ccc(Cl)cc3)c(Cc3cccc(Cl)c3)n2c(C)c1Br	nt	nt	25.4	nt	-1.0	5.4
CCN(CCCNC(=O)CCn1c(=O)[nH]c2ccccc2c1=O)c1ccccc1	1.8	97.8*	-2.2	2.5	-2.9	-3.3
Cc1ccc(NC(=O)CSc2nc(=O)n(CCN3CCOCC3)c3c2CCCC3)cc1	-7.3	-22.7	-6.1	nt	-2.7	2.5
CCCc1cc(=O)[nH]c(SCC(=O)Nc2cccc(S(=O)(=O)N3CCOCC3)c2)n1	1.9	71.6	13.0	-3.0	1.6	-4.4
Nc1ccn(C2OC(CO)C(O)C2F)c(=O)n1 (stereo not given)	nt	nt	0.5	nt	4.5	5.6
Nc1ccc(C(=O)OCc2csc(-c3ccccc3)n2)cc1[N+](=O)[O-]	-0.7	98.5*	4.6	nt	-1.9	4.3
COC(=O)[C@@H](Cc1ccccc1)NC(=O)/C=C/[C@H]1O[C@@H](n2cnc3c(NC(=O)c4ccccc4)ncnc32)[C@H](O)[C@@H]1O	nt	nt	1.5	nt	-1.9	-1.9
COc1ccc(OC)c(N2C(=O)c3ccccc3C2c2nnnn2-c2ccc3c(c2)OCCO3)c1 (stereo not given)	nt	nt	10.3	nt	2.2	-0.2
O=C(CSC(=S)N1CCOCC1)c1cc2ccccc2oc1=O	-0.7	96.1*	nt	16.1	nt	4.8
Oc1ccc(-c2cnns2)c(O)c1	-1.9	98.7*	5.4	-2.6	23.9*	5.5
O=C(N/N=C/C=C/c1ccco1)c1ccncc1	-0.4	-6.1	8.2	1.6	3.1	21.0
CCOC(=O)C1=C(C)NC(=S)NC1c1ccc(-c2cccc(Cl)c2C)o1 (stereo not given)	-7.4	nt	6.5	-5.3	21.6*	13.4
Cc1ccc(NC(=O)COC(=O)/C=C/c2ccco2)cc1S(=O)(=O)N(C)C	0.6	nt	7.9	-6.9	21.2*	14.6
COc1cccc(/C=C(\CC(=O)O)c2nc3ccccc3s2)c1	-2.9	nt	18.2	9.3	-2.1	7.0
COc1ccc(CN2C(=O)N3Cc4ccc(C)cc4C3CS2(=O)=O)cc1 (stereo not given)	nt	nt	0.7	nt	5.3	nt
CNC[C@@H]1OCc2ccccc2-c2c(n(C)c3ccccc23)C(=O)N([C@H](C)CO)C[C@H]1C	nt	nt	5.7	nt	6.2	4.0
SMILES	LANA-H2B inh	ALR inh	rCAG RNA binder	Rtt109 Vps75	PRMT1 inh	ABHD5-PLIN5 inh
CCOc1c(O)ccc(C2NC(=O)N(C)C(C)=C2C(=O)OC)c1[N+](=O)[O-] (stereo not given)	-2.2	88.7*	0.9	0.1	-4.4	-7.7
Cc1cc(NCCOCCO)n2ncc(-c3ccc(Cl)cc3)c2n1	1.9	98.2*	10.3	-11.5	-0.6	16.1
COc1ccc(CN2C(=O)C(CC(=O)NCCc3ccccn3)CC(C(=O)N(C)C)=C2C)cc1 (stereo not given)	nt	nt	4.0	nt	-2.9	-0.1
Cc1ccc(C)c(Sc2ccc(NC(=O)CCl)cc2)c1	-5.8	86.2*	0.8	nt	-1.0	nt
COc1cc(C(O)c2nc(-c3cccc(C(F)(F)F)c3)cs2)ccc1F (stereo not given)	nt	nt	2.6	nt	0.4	-15.3
Cc1ccc(S(=O)(=O)/N=C2/NC(=O)/C(=C\c3cc(Br)cc(Br)c3O)S2)cc1	-6.8	98.5*	nt	33.5	nt	-1.0
COc1ccc(Br)cc1CNc1ccc(O)cc1	1.1	98.3*	17.6	8.4	16.7	-37.9
Cc1cccc(C2C3=C(Nc4[nH]n(-c5ccccc5)c(=O)c42)c2ccccc2C3=O)c1 (stereo not given)	nt	nt	68.1*	17.1	21.4*	4.4
CN1CCN(S(=O)(=O)c2ccc(N3CCN(c4ccc(O)cc4)CC3)c([N+](=O)[O-])c2)CC1	1.3	98.0*	11.3	29.4	9.9	10.2
Cc1ccc(C(=O)NCC(=O)N2CCN(c3ccccc3O)CC2)s1	nt	nt	10.5	nt	-2.9	-2.1
Clc1cccc(CN2CCSCC2)c1Cl	-0.2	5.7	-2.6	-4.9	0.6	-3.5
CCOC(=O)c1c(NC(=O)/C=C\C(=O)O)sc(C)c1-c1ccccc1	-1.1	-1.6	16.1	6.6	0.4	-0.3
COc1ccc(NC2CCCN(C(=O)c3ccc(C)nc3)C2)cc1 (stereo not given)	1.8	98.6*	-2.6	-14.1	2.5	0.8
Oc1ccccc1C=NN1CCCCCC1	nt	nt	-0.8	-6.3	0.3	0.0
CS(=O)(=O)c1ccc(C(=O)CN2C(=O)NC3(CCCc4ccccc43)C2=O)cc1 (stereo not given)	17.0*	-4.0	14.7	4.0	4.6	-1.5
CCN(CC)C(=O)CSc1nc(O)c(Cc2ccccc2)c(=O)n1-c1ccccc1	-2.3	42.6	6.3	-6.4	12.3	-1.9
C=C1CC2(CC(c3ccccc3)OC(c3ccccc3)C2)OC1=O (stereo not given)	nt	nt	-0.2	-0.5	-0.3	23.0*
Nc1ccc(S(=O)(=O)c2ccc(N)c(N)c2)cc1	-8.6	88.5*	4.8	14.7	2.0	-5.5
Cc1ccc(NC(=O)c2ncn(CCCNCC3CCCCC3)n2)cc1C	nt	nt	7.4	nt	-1.9	-2.4
CCCc1cc2c(=O)c(-c3nc4ccccc4s3)c(COCC(=O)O)oc2cc1O	nt	nt	55.0*	26.1	5.7	2.6
O=C(CSc1nnc(-c2ccccn2)n1Cc1ccco1)c1ccc(Cl)cc1	-2.4	97.3*	8.2	nt	8.5	9.2
COc1ccc(C(=O)C2(C(=O)Nc3cc(C)cc(C)c3)CC(c3ccccn3)=NO2)cc1 (stereo not given)	nt	nt	8.6	nt	-2.3	nt
CCOc1ccc(-c2nc(CSc3nncs3)cs2)cc1OC	-5.6	94.4*	-2.8	-4.0	4.3	-2.9
CC(=O)Nc1cccc(-c2cccc3nccn23)c1	nt	nt	2.3	nt	-1.0	7.6

From PubChem
